# Screening data deposited in PubChem by NMMLSC.
# Most compounds without a hit are left out; they make up all but 0.89% or so of the library.
# AGP1 TOR yeast: modulators of TOR pathway AGP1-GFP in S. cerevisiae; S. cerevisiae AGP1-GFP multiplex flow cytometry, 3 h; GFP as percent of DMSO wells; AID 2066; GFP response vs DMSO, % at 10 µM; hit rate 0.02% among 320,000;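 active = GFP response relative to DMSO above a set limit, near screen average plus 3 SD, cut at about 150% in these data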;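 also: median GFP channel fluorescence of the gated AGP1 strain per well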
# CIT2 TOR yeast: yeast TOR pathway CIT2-GFP modulation | hit rate 0.065% among 320,000 | S. cerevisiae CIT2-GFP strain, flow cytometry, 3 h; 100 means same as DMSO wells | AID 2029 | GFP response vs DMSO, % at 10 µM;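 active = GFP response relative to DMSO above a set limit, near the screen mean plus 3 SD, cut at about 150% in these data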;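 also: ratio of well median GFP fluorescence to mean of DMSO wells on the plate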
# LAP4 TOR yeast: modulators of TOR pathway LAP4-GFP in S. cerevisiae. S. cerevisiae LAP4-GFP multiplex, flow cytometry GFP, 3 h; median GFP as percent of DMSO wells. GFP response vs DMSO, % at 10 µM. hit rate 0.34% among 320,000. AID 2023;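 active = GFP response vs DMSO above a set limit, about the screen mean plus 3 SD, cut at about 150% in these data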
# RPL19A-GFP yeast: modulators of TOR pathway RPL19A-GFP in S. cerevisiae | S. cerevisiae RPL19A-GFP strain, flow cytometry, 3 h; active compounds read low | percent response vs DMSO, % at 10 µM | hit rate 0.3% among 330,000 | AID 2025;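 active = percent response vs DMSO below 50%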;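 also: median channel GFP fluorescence of the barcoded RPL19A-GFP strain; ratio of sample median GFP to plate DMSO average so 100% = DMSO; lower means less RPL19A-GFP as with rapamycin TOR inhibition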
# MEP2-GFP yeast: modulators of TOR pathway MEP2-GFP in S. cerevisiae; S. cerevisiae MEP2-GFP strain, flow cytometry GFP, 3 h; 100% = DMSO control level; GFP response vs DMSO, % at 10 µM; hit rate 0.51% among 330,000;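 active = GFP response versus DMSO above a set limit, roughly screen mean plus 3 SD, cut at about 180% in these data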;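 also: median GFP fluorescence of the barcode-gated MEP2-GFP cells per well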
# LAP4 cherry2: reconfirmed LAP4-GFP TOR pathway modulator in yeast. shares compounds with LAP4 TOR yeast. S. cerevisiae LAP4-GFP strain, flow cytometry GFP, 3 h. GFP response vs DMSO, % at 10 µM. hit rate 20% among 590. AID 2621;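 active = GFP signal as percent of the solvent control above about 150%, meaning raised reporter expression, limit read from the data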;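 also: ratio of well median GFP fluorescence to plate DMSO mean so 100% = DMSO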
# MEP2 cherry2: yeast MEP2-GFP modulation, second cherry pick. AID 2622. shares compounds with LAP4 TOR yeast. hit rate 10% among 590. GFP response vs DMSO, % at 10 µM. S. cerevisiae MEP2-GFP strain, flow cytometry GFP, 3 h;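 active = GFP signal above 150% of the solvent control wells, that is a rise of more than half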;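 also: median channel GFP fluorescence of all gated yeast cells per well; ratio of median GFP to plate DMSO average so 100% = DMSO level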
# RPL19A GFP CP2: reconfirmed modulator of RPL19A-GFP TOR reporter in yeast. GFP response vs DMSO, % at 10 µM. shares compounds with LAP4 TOR yeast. S. cerevisiae RPL19A-GFP strain, flow cytometry GFP, 3 h; active compounds read low; 100% means same as DMSO wells. AID 2623. hit rate 3% among 590;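 active = under 65% GFP response relative to DMSO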;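 also: median GFP channel fluorescence per well over the all cells gate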
# CIT2 GFP CP2: reconfirmed modulator of CIT2-GFP TOR reporter in yeast; shares compounds with LAP4 TOR yeast; S. cerevisiae CIT2-GFP strain, flow cytometry GFP, 3 h; DMSO control wells read 100%; GFP response vs DMSO, % at 10 µM; hit rate 8% among 590; AID 2624;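 active = GFP response vs DMSO above about 150%, limit read from the data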;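 also: median green fluorescence per well over all gated yeast cells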
# AGP1 GFP CP2: second confirmation of modulators of TOR reporter AGP1-GFP in yeast; shares compounds with LAP4 TOR yeast; S. cerevisiae AGP1-GFP strain, flow cytometry GFP, 3 h; percent response vs DMSO, % at 10 µM; 590 tested, under 10 active; AID 2643;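 active = over 150 percent of DMSO response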;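 also: median GFP channel fluorescence over all cells without mother daughter split; sample median GFP divided by mean DMSO control so 100% equals DMSO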
# Yeast autofluor: yeast s288c autofluorescence artifact, counter-screen; shares compounds with LAP4 TOR yeast; S. cerevisiae s288c, 520 nm autofluorescence, flow cytometry, 3 h; active compounds read high; zero means same as solvent-only cells; fluorescence change (kMESF span) at 33 µM; 610 tested, under 10 active;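 active = fluorescence span over the dose series, or activity score, above about 33, limit read from the data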
# Yeast autofl DR: yeast s288c autofluorescence artifact in dose response; shares compounds with LAP4 TOR yeast; S. cerevisiae s288c parental, compound autofluorescence, flow cytometry, 3 h; fluorescence change (span) at 33 µM; 110 tested, under 10 active;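 active = fluorescence change span, or the activity score built from it, above 25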
# TORC1 bypass: compounds blocking wildtype yeast growth but not TORC1 bypass cells; S. cerevisiae BY4741 spot growth rating, 48-72 h; active compounds read low; 120 tested, under 10 active; AID 504456; growth rating (0-3) at 30 µM; shares compounds with LAP4 TOR yeast;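 active = growth rating at most 1 for wild type yeast while the TORC1 bypass strain still grows fully, rated 3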
# Starred values were filed as active, the others as inactive; x = no result shown; + = active, no number; [ ] = remark or other dose.
SMILES,AGP1 TOR yeast,CIT2 TOR yeast,LAP4 TOR yeast,RPL19A-GFP yeast,MEP2-GFP yeast,LAP4 cherry2,MEP2 cherry2,RPL19A GFP CP2,CIT2 GFP CP2,AGP1 GFP CP2,Yeast autofluor,others
C/C(=N\NC(=O)c1sccc1-n1cccc1)c1cccs1,96,102,113,99,116,x,x,x,x,x,x,
COc1ccc(CCNS(=O)(=O)c2c(C)nc3scc(C)n3c2=O)cc1OC,100,100,104,98,108,x,x,x,x,x,x,
COc1ccc2c(c1)CC[C@@H]1[C@@H]2CC[C@]2(C)[C@@H](C(=O)O)C[C@@H]12,78,64,167*,93,94,116,110,90,88,88,x,
CCSc1ccc(-c2nn(-c3ccccc3)cc2/C=C(/C#N)C(=O)NCCCOC)cc1,83,186*,186*,105,525*,96,96,101,114,97,x,
O=C(c1ccc(Cl)c(S(=O)(=O)N2CCCCCC2)c1)N1CCN(c2ccccn2)CC1,92,104,93,94,90,x,x,x,x,x,x,
CCN(CC)C(=O)N1CCn2c(nc3ccccc32)C1,110,117,111,106,103,x,x,x,x,x,x,
COc1ccc(C(C(N)=O)c2ncc(C(F)(F)F)cc2Cl)cc1 (stereo not given),102,105,91,104,106,x,x,x,x,x,x,
NC(=O)c1cc2ccccc2oc1=NCc1ccccc1,99,87,114,95,97,x,x,x,x,x,x,
C#CCOc1c(Br)cc(/C=C2/C(=O)ON=C2C)cc1OC,89,95,197*,91,98,187*,136,93,122,101,0.51,
Cc1cc(Nc2cc(Nc3ccccc3)nc(NCc3ccccc3)n2)n[nH]1,x,x,x,x,x,x,x,x,x,x,x,TORC1 bypass=3
O=C(Nc1ccc(N2CCOCC2)cc1)C1CCN(S(=O)(=O)c2ccc3c(c2)OCCO3)CC1,124,231*[may fluoresce green],254*[may fluoresce green],123,340*[may fluoresce green],107,103,102,98,101,0.1,
COc1cccc(CNC(=O)c2ccc3c(c2)N(C)CCS3)c1OC,154*,161*,258*,64,759*,99,100,99,99,97,x,
O=C(CC(=O)c1ccccc1)Nc1ccccc1,89,82,92,89,95,106,102,101,101,98,x,
Fc1ccc(CSc2nnc(-c3ccncc3)o2)cc1,96,89,97,96,102,x,x,x,x,x,x,
CNc1nc(N)cc(Nc2cccc(Cl)c2)n1,x,x,x,x,x,x,x,x,x,x,x,TORC1 bypass=3
CCOc1ccccc1C(=O)N(CCC(=O)OC)c1ccccn1,93,93,85,95,90,x,x,x,x,x,x,
N#CCCn1nnc(-c2ccccc2F)n1,92,95,97,94,106,x,x,x,x,x,x,
Cc1cccc(C(=O)NCC(=O)N2CCC2)c1,447*,+,+,403,+,100,100,99,104,99,x,
O=C(Nc1nc(-c2ccccn2)cs1)C1COc2ccccc2O1 (stereo not given),98,102,162*,93,101,136,113,102,116,92,0.8,Yeast autofl DR=3.5;TORC1 bypass=3
Cc1ccc(NC(=O)COC(=O)c2ccc([N+](=O)[O-])s2)c(C)c1,100,104,95,106,106,x,x,x,x,x,x,
CCOC(=O)c1c(C)[nH]c(C)c1S(=O)(=O)N(C)CC(=O)NCc1cccc(Br)c1,27,88,114,60,877*,98,102,101,103,101,x,
CC1CC(C)CN(S(=O)(=O)N2CCCC(C(=O)NC3CCCCC3C)C2)C1 (stereo not given),15,100,95,59,138,104,112,98,110,102,x,
COC(=O)COc1c(Cl)cc(Cl)c2ccc(C)nc12,103,98,115,101,103,x,x,x,x,x,x,
CSc1nnc2c3cc(F)ccc3n(C)c2n1,67,79,87,64,102,99,98,57*,96,61,0.51,Yeast autofl DR=0.22;TORC1 bypass=3
O=C(OCn1ncc(Br)c(Br)c1=O)c1c(F)cccc1F,93,81,227*,87,85,x,x,x,x,x,0.31,Yeast autofl DR=0.15;TORC1 bypass=3
SMILES,AGP1 TOR yeast,CIT2 TOR yeast,LAP4 TOR yeast,RPL19A-GFP yeast,MEP2-GFP yeast,LAP4 cherry2,MEP2 cherry2,RPL19A GFP CP2,CIT2 GFP CP2,AGP1 GFP CP2,Yeast autofluor,others
Cc1ccc(NC(=O)COC(=O)COc2cccc3c2OC(C)(C)C3)cc1C,91,157*[may fluoresce green],167*[may fluoresce green],107,212*[may fluoresce green],98,100,103,98,101,x,
Cc1ccc(C2(C)NC(=O)N(CC(=O)Nc3ccc4c(c3)OCO4)C2=O)cc1 (stereo not given),98,92,95,94,95,x,x,x,x,x,x,
COc1ccc(OCC#CCNC(C)(C)C)cc1,98,88,90,93,94,x,x,x,x,x,x,
Nc1cc(Nc2cccc(F)c2)nc(NCc2ccccc2)n1,x,x,x,x,x,x,x,x,x,x,x,Yeast autofl DR=0.42;TORC1 bypass=3
CCC1(CC)NC(=O)N(CC(=O)N2CCc3ccccc32)C1=O,101,100,101,99,109,x,x,x,x,x,x,
CC1(C)C(=O)Nc2ccccc2N1C(=O)COc1ccccc1C#N,117,92,158*,87,99,100,100,98,107,99,x,
Nc1nc(NCCc2ccccc2)nc(Nc2cccc(F)c2)c1[N+](=O)[O-],x,x,x,x,x,x,x,x,x,x,x,Yeast autofl DR=0.1;TORC1 bypass=3
COc1cccc(CN(C)C(=O)C23CC4CC(CC(C4)C2)C3)c1,96,95,108,97,91,x,x,x,x,x,x,
